Common to all, as to assay: NCI-60 one-dose screen, 48 h (100 = growth as untreated, 0 = no growth, -100 = all killed)
For one assay, the system named is SR leukemia. The note with it: 10 µM unless noted.
The subject of another assay is RPMI-8226 leukemia. Particulars: 10 µM unless noted.
A further assay deals with OVCAR-8 ovarian. Particulars: 10 µM unless noted.
For a further assay, the system named is OVCAR-5 ovarian. The note with it: 10 µM unless noted.
In the next assay the test system is SK-OV-3 ovarian. Particulars: 10 µM unless noted.
For a further assay, the system named is IGROV1 ovarian. Particulars: 10 µM unless noted.
In the next assay the test system is OVCAR-3 ovarian. The note with it: 10 µM unless noted.
The subject of another assay is HS 578T breast. Particulars: 10 µM.
In another assay the test system is NCI/ADR-RES ovarian. The note with it: 10 µM unless noted.
For the next assay, the system named is T-47D breast. The note with it: 10 µM unless noted.
In another assay the test system is BT-549 breast. Particulars: 10 µM unless noted.
A further assay relates to MDA-MB-435 melanoma. The note with it: 10 µM unless noted.
A further assay has as its system SW-620 colon. Particulars: 10 µM unless noted.
Another assay concerns MCF7 breast. Particulars: 10 µM unless noted.
A further assay has as its system HCT-116 colon. The note with it: 10 µM unless noted.
The test system of the next assay is HCC-2998 colon. The note with it: 10 µM unless noted.
The next assay relates to KM12 colon. Particulars: 10 µM unless noted.
In a further assay the test system is OVCAR-4 ovarian. The note with it: 10 µM unless noted.

Compounds without any hit were thinned out: in the full panel of roughly 83,000, 20% have a hit.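 A percent growth of 40 corresponds to 60% growth inhibition; 0 means no net growth; -100 means all cells died. Active threshold: below 10.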 Values without a mark were called inactive. Activity calls are given as the source filed them.

Regarding `O=C1c2ccccc2C2N1CCC1CCc3ccccc3N12` (stereo not drawn), the growth is 114% in the assay with SR leukemia; 105% in the assay with RPMI-8226 leukemia; 101% in the assay with OVCAR-8 ovarian; 92% in the assay on OVCAR-5 ovarian; 109% in the assay with SK-OV-3 ovarian; 99.8% with IGROV1 ovarian. Moreover, the growth with OVCAR-3 ovarian is 115%; with HS 578T breast, 99.8%; in the assay with NCI/ADR-RES ovarian, 103%; in the assay on T-47D breast, 107%; in the assay with BT-549 breast, 88.1%; in the assay on MDA-MB-435 melanoma, 110%. The growth was 102% in the assay with SW-620 colon; 96.4% in the assay with MCF7 breast; 93.7% with HCT-116 colon; 110% in the assay with HCC-2998 colon; 108% in the assay with KM12 colon.

With `CCCCNCCC(O)c1cc2ccc(C(F)(F)F)cc2c2cc(C(F)(F)F)ccc12` (stereo not drawn), the growth in the assay on SR leukemia is -70.2% (active); with RPMI-8226 leukemia, -42.8% (active); in the assay with OVCAR-8 ovarian, -77.3% (active); in the assay on OVCAR-5 ovarian it was -79.9% (active); with SK-OV-3 ovarian it was -34% (active); with IGROV1 ovarian, -60.9% (active). The growth was -84.8% (active) with OVCAR-3 ovarian; -55.2% (active) in the assay on HS 578T breast; -74.5% (active) with NCI/ADR-RES ovarian; -76.3% (active) with T-47D breast; 4.84% (active) in the assay with BT-549 breast; -69.3% (active) in the assay on MDA-MB-435 melanoma. Further, the growth is -76.2% (active) in the assay on SW-620 colon; -79.3% (active) in the assay with MCF7 breast; -87.3% (active) in the assay with HCT-116 colon; -78.5% (active) with HCC-2998 colon; -85.2% (active) in the assay on KM12 colon.

In the case of `Cc1cc(C#Cc2ccccc2)ccc1-n1c(/C=C/c2ccc(F)cc2)nc2ccccc2c1=O`, the growth in the assay with SR leukemia is 64.8%; in the assay with RPMI-8226 leukemia it was 25.6%; with OVCAR-8 ovarian it was 90.6%; in the assay with OVCAR-5 ovarian, 106%; in the assay on OVCAR-4 ovarian it was 57.6%; in the assay on SK-OV-3 ovarian it was 89.9%. Also, the growth in the assay with IGROV1 ovarian is 95.2%; with HS 578T breast it was 93.3%; with NCI/ADR-RES ovarian, 83.3%; in the assay with T-47D breast, 41%; with BT-549 breast, 90.4%; in the assay on MDA-MB-435 melanoma it was 66.9%. For the same compound, the growth was 47.8% in the assay on SW-620 colon; 38.8% in the assay on MCF7 breast; 46% in the assay on HCT-116 colon; 86.6% in the assay with HCC-2998 colon; 62.5% in the assay on KM12 colon.

For `COc1cc(NC(C)CCCN)c2ncccc2c1Sc1ccc(Cl)cc1` (stereo not drawn), the growth was -35.2% (active) in the assay with SR leukemia; -8.1% (active) in the assay on RPMI-8226 leukemia; 33.3% in the assay on OVCAR-8 ovarian; 77.8% in the assay on OVCAR-5 ovarian; 94.7% in the assay on SK-OV-3 ovarian; 38.9% in the assay with IGROV1 ovarian. In addition, the growth is 58.6% in the assay on OVCAR-3 ovarian; 58.9% in the assay with HS 578T breast; 91.6% in the assay with NCI/ADR-RES ovarian; 58.7% in the assay with T-47D breast; 90.9% in the assay with BT-549 breast; 55.7% with MDA-MB-435 melanoma. The growth in the assay on SW-620 colon is -69.1% (active); in the assay on MCF7 breast, 26%; with HCT-116 colon, 23.9%; in the assay on HCC-2998 colon it was 12.3%; with KM12 colon, 34.4%.

Turning to `CN(C)c1ccc(Nc2c3ccccc3nc3ccccc23)cc1`, the growth in the assay on SR leukemia is -8.36% (active); in the assay with RPMI-8226 leukemia it was 17.2%; in the assay on OVCAR-8 ovarian, 23.5%; in the assay on OVCAR-5 ovarian, 43.7%; in the assay with OVCAR-4 ovarian it was 1.57% (active); with SK-OV-3 ovarian, 22%. For the same compound, the growth is -11.7% (active) in the assay with OVCAR-3 ovarian; 25.2% in the assay with HS 578T breast; 12.5% in the assay with NCI/ADR-RES ovarian; 11.1% with T-47D breast; 44.5% in the assay with BT-549 breast; 19.4% in the assay with MDA-MB-435 melanoma. For the same compound, the growth was 13.6% in the assay on SW-620 colon; 5.1% (active) with MCF7 breast; 5.58% (active) in the assay on HCT-116 colon; 0.72% (active) in the assay with HCC-2998 colon; 18% with KM12 colon.

On to `COc1cc(NCCCCC(C)N)c2nccc(C)c2c1` (stereo not drawn), for which the growth in the assay with SR leukemia is 98.7%; in the assay with RPMI-8226 leukemia, 75.2%; in the assay with OVCAR-8 ovarian, 97%; in the assay on OVCAR-5 ovarian, 81.6%; in the assay with SK-OV-3 ovarian it was 93.3%; in the assay with IGROV1 ovarian, 71.3%. For the same compound, the growth with OVCAR-3 ovarian was 73.5%; in the assay with HS 578T breast it was 80.2%; in the assay on NCI/ADR-RES ovarian, 100%; in the assay on T-47D breast it was 48.1%; in the assay on BT-549 breast, 94.5%; in the assay with MDA-MB-435 melanoma it was 106%. In addition, the growth with SW-620 colon is 93.3%; in the assay on MCF7 breast, 4.24% (active); in the assay with HCT-116 colon, 99.2%; in the assay with HCC-2998 colon, 63.9%; in the assay with KM12 colon it was 94.7%.

As to `COc1ccc(Br)c2ccccc12`, the growth in the assay on SR leukemia was 96%; in the assay with RPMI-8226 leukemia it was 105%; in the assay on OVCAR-8 ovarian it was 99.7%; in the assay on OVCAR-5 ovarian, 110%; with OVCAR-4 ovarian, 117%; in the assay with SK-OV-3 ovarian it was 115%. For the same compound, the growth in the assay with OVCAR-3 ovarian was 112%; in the assay on HS 578T breast it was 112%; in the assay on NCI/ADR-RES ovarian it was 118%; in the assay with T-47D breast, 97.9%; in the assay on BT-549 breast, 123%; in the assay on MDA-MB-435 melanoma, 105%. In addition, the growth was 106% in the assay with SW-620 colon; 100% in the assay on MCF7 breast; 108% with HCT-116 colon; 104% with HCC-2998 colon; 109% in the assay on KM12 colon.

On to `C/C(CC(=O)NNc1ccc([N+](=O)[O-])cc1)=N\Nc1ccc([N+](=O)[O-])cc1`, for which the growth with SR leukemia is 46.9%; in the assay on RPMI-8226 leukemia it was 72.1%; in the assay on OVCAR-8 ovarian, 81.3%; with OVCAR-5 ovarian, 48.8%; in the assay on SK-OV-3 ovarian, 90.6%; in the assay on IGROV1 ovarian it was 78.3%. Moreover, the growth was 73.7% in the assay on OVCAR-3 ovarian; 86.2% with HS 578T breast; 49.7% with NCI/ADR-RES ovarian; 50% in the assay on T-47D breast; 99.6% with BT-549 breast; 35.4% in the assay on MDA-MB-435 melanoma. In addition, the growth was 48.6% with SW-620 colon; 83.8% in the assay with MCF7 breast; 47.3% with HCT-116 colon; 74.5% with HCC-2998 colon; 25.4% with KM12 colon.

As to `O=C(O)C1[S][Sb]([CH](C(=O)O)[CH](C(=O)O)[Sb]2[S]C(C(=O)O)C(C(=O)O)[S]2)[S]C1C(=O)O` (stereo not drawn), the growth is 50.2% in the assay on SR leukemia; 91.9% in the assay with RPMI-8226 leukemia; 96.2% in the assay with OVCAR-8 ovarian; 118% in the assay with OVCAR-5 ovarian; 103% with SK-OV-3 ovarian; 87.8% with IGROV1 ovarian. The growth is 95.7% with OVCAR-3 ovarian; 101% in the assay on HS 578T breast; 104% in the assay with NCI/ADR-RES ovarian; 86.8% in the assay with T-47D breast; 63.8% with BT-549 breast; 116% in the assay on MDA-MB-435 melanoma. The growth with SW-620 colon was 103%; in the assay on MCF7 breast, 67.9%; in the assay with HCT-116 colon, 100%; in the assay on HCC-2998 colon, 108%; in the assay with KM12 colon, 100%.

For the origin of these results see PubChem BioAssay (NCI).
